An excerpt weighted towards active compounds, which were near 3.4% of everything screened.
MEKK2mut PB1 HTS = signal of MEK5 binding to mutant human MEKK2 PB1 domain. bead flow cytometry, Alexa488-MEK5 binding to MEKK2 mutant. percent response, % at 10 µM. actives 0.35% (n = 290,000); in the data active = percent response above about 24%, passing the limit was not always enough
MEKK3 PB1 HTS = modulators (inhibitors or enhancers) of MEK5 binding to human MEKK3 PB1 domain; Q99759; bead-based flow cytometry, Alexa488-MEK5 binding to MEKK3; actives lie on both sides; 0 = blocked by unlabeled MEK5, 100 = vehicle; binding response (% of control), % at 10 µM; actives 1.4% (n = 290,000); AID 1529;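 active = binding response more than 3 SD above or below the average of its plate-row segment, actives on both sides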;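 note: Alexa488 bead fluorescence after subtracting the streptavidin-only scavenger bead signal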
ANO1 block = blocks the mouse calcium-activated chloride channel TMEM16A; Q8BHY3; HEK293 TMEM16A/YFP iodide influx fluorescence, ionomycin; normalized B-score (activity score, 25-100; higher = stronger inhibition) at 10 µM; actives 1.2% (n = 310,000); AID 588511;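 active = ratio plate-corrected score three or more library SD toward inhibition, starting fluorescence score within five deviations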;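 note: score derived from kinetic fluorescence span divided by baseline fluorescence per well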
ANO1 activ = activates or potentiates the mouse TMEM16A chloride channel; AID 623877; Q8BHY3; B-score at 10 µM; HEK293 TMEM16A/YFP-H148Q/I152L, iodide quench fluorescence; stronger effect = lower value; actives 0.3% (n = 340,000);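 active = fluorescence-ratio B-score plate-corrected deviation score at least 3 library SD below zero, with starting fluorescence score within 5 deviations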;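 note: channel opened by trigger with iodide after compound preincubation; score built on the fluorescence ratio of max minus min over baseline; more negative score means more quench and so TMEM16A activation or potentiation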
NTR1 agonist = activates human neurotensin receptor 1. P30989. NTR1-U2OS beta-arrestin-GFP spot imaging, agonist mode. activation, % at 20 µM. actives 0.17% (n = 330,000). AID 493036;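 active = activation at or above 40% of the spot to cytoplasm intensity ratio, with at least 20 cells analyzed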
MEKK2 WT-MEK5 = raises or lowers MEK5 binding to wildtype human MEKK2 PB1 domain | binding response (% of control), % at 10 µM | Q9Y2U5 | actives 1.1% (n = 290,000) | bead flow cytometry, Alexa488-MEK5 binding to MEKK2 WT; actives lie on both sides; in the data active = binding response below about 67% or above about 130%
Hits are given with their value; – = inactive; · = no result shown; [ ] = remark or other dose.

SMILES | MEKK2mut PB1 HTS | MEKK3 PB1 HTS | ANO1 block | ANO1 activ | NTR1 agonist | MEKK2 WT-MEK5
O=C(O)c1nn(Cc2nc3ccccc3o2)c(=O)c2ccccc12 | – | – | – | -4.8 | – | –
O=[N+]([O-])c1c(Nc2ccc(O)cc2)cc(Cl)c2nonc12 | – | – | 100 | -8.29 | – | –
Cc1ccc([N+](=O)[O-])c(OCCCN2CCC(Cc3ccccc3)CC2)c1 | – | – | – | – | · | 143
CCOC(=O)C1(CCOc2ccccc2)CCN(Cc2cccc(-n3cccn3)c2)CC1 | – | – | 25 | – | – | –
CC(=O)c1cccc(NC(=O)/C(=C\c2cccnc2)NC(=O)c2ccco2)c1 | – | – | – | – | – | –
Cc1cc(-c2csc(NCc3ccccc3)n2)c(C)n1C | – | – | · | – | · | -10
O=C1N/C(=C\c2ccc(O)cc2)C(=O)c2ccccc21 | – | – | 25 | – | – | –
CCC(=O)NC(c1cccs1)c1cc([N+](=O)[O-])c2cccnc2c1O (centres undefined) | – | 128 | – | – | – | –
O=C(Nc1ccc(Cl)c(S(=O)(=O)Nc2ccccc2Cl)c1)c1cccs1 | – | – | 25 | – | – | –
O=C(Nc1ccc(-n2cnnn2)cc1)c1cccc(S(=O)(=O)N2CCCC2)c1 | · | · | · | – | – | ·
O=S(=O)(c1ccccc1)c1nnn2c1nc(NC1CCN(Cc3ccccc3)CC1)c1ccccc12 | 32.0 | – | – | – | – | 146.0
COc1ccc(N2CCN(C(=O)CSc3nnc(-c4ccco4)n3C)CC2)cc1 | – | – | – | · | – | –
Cc1cc(C)c2c(=O)n(CC(=O)NCCCN3CCN(c4ccccc4F)CC3)sc2n1 | · | · | 100 | · | – | ·
CC(C)(C)c1nc2cc(Cl)c([N+](=O)[O-])cc2o1 | – | – | 100 | – | – | –
O=c1c(Cc2ccccc2)c(O)ccn1Cc1ccc2c(c1)OCO2 | – | – | – | – | – | –
CC1(C)CC(=O)C2=C(C1)N(c1ccccc1)C(N)=C(C#N)C2c1ccccc1 (centres undefined) | – | – | – | – | – | –
COCc1nnc(NC(=O)CCc2ccc(OC)cc2)s1 | – | – | – | – | – | –
CC[N+]1=C(C)C(C)(C)c2cc(C)ccc21 | – | – | – | – | – | –
CN(C)C(=O)CSc1nnc(NC(=O)CCc2ccccc2)s1 | – | – | – | – | – | –
CC(C)c1ccc(C2=C(O)c3ccccc3C(=O)C2=O)cc1 | – | – | 25 | – | – | –
C=CCOc1ccccc1CNn1nnnc1N | – | – | – | – | – | –
O=C(/C=C/c1ccc(O)c(O)c1)c1ccccc1O | – | – | 100 | – | – | –
COCC1CCCCN1C(=O)c1cc(COc2ccc3ncccc3c2)on1 (centres undefined) | – | – | – | – | – | –
COc1ccccc1OCC(=O)N1CCN(c2ccccc2OC)CC1 | – | – | – | – | – | –
COc1ccccc1NS(=O)(=O)c1cccc(C(=O)N/N=C/c2ccc([N+](=O)[O-])o2)c1 | · | · | · | – | – | ·
SMILES | MEKK2mut PB1 HTS | MEKK3 PB1 HTS | ANO1 block | ANO1 activ | NTR1 agonist | MEKK2 WT-MEK5
Cc1ccc(C(C)C)cc1OCC(=O)N/N=C/c1ccc2c(c1)OCCO2 | – | – | 100 | – | – | –
Cc1nc2sccn2c1-c1csc(NCc2ccccc2)n1 | – | – | 25 | – | – | –
CN(C)C(CNC(=O)C1CCN(S(=O)(=O)c2cccc(Cl)c2Cl)CC1)c1ccccc1 (centres undefined) | – | – | – | – | – | –
Cc1cc(C(=O)CN2C(=O)C(=O)N(Cc3ccccc3)C2=O)c(C)n1-c1ccc2c(c1)OCCO2 | – | – | – | – | – | –
Cc1cc(C)c2ccc(=O)n(CC(=O)N/N=C/c3ccccc3Cl)c2n1 | – | – | – | – | – | –
Cc1cc(NC(=O)NN2CCOCC2)nn1-c1c(Cl)cccc1Cl | – | – | – | – | – | –
CCCNC(=O)c1cc(S(=O)(=O)N2CCCCC2)c[nH]1 | – | – | – | -8.3 | – | –
CC(C)(C)NC(=O)NC(=O)CN1CCN(c2ncc(C(F)(F)F)cc2Cl)CC1 | – | – | 25 | – | – | –
O=C(C1CCN(S(=O)(=O)c2ccccc2F)CC1)N1CCN(Cc2ccc3c(c2)OCO3)CC1 | · | · | · | – | – | ·
CCOc1cc(CNCc2ccncc2)cc(Br)c1OCc1ccccc1F | – | – | 25 | – | – | –
